# High-throughput results: PubChem, National Center for Advancing Translational Sciences (NCATS)
# Sampled rows, rich in hits. Any-hit rate of the full collection: about 11%.
# ALDH1A1 block: inhibitors of human aldehyde dehydrogenase 1A1 | AID 1030 | Potency, µM (series often up to 75.3 µM), for the others: at the highest dose activity, negative = inhibition, most hits filed as inhibitors | 220,000 compounds, 7.3% hits | Purified ALDH1A1, NADH fluorescence, propionaldehyde substrate; active means well fitted inhibition curve with a large enough effect, not every such curve was filed as active; inconclusive means small, poorly fitted or top-dose-only effect, or another doubt; inactive means no such curve, though single readings can be large or run the other way;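 further: potency means the concentration at half of the fitted maximal effect; plate controls were no enzyme wells and a reference inhibitor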
# GoLoco inh red: blocks human Gai1 binding to RGS12 GoLoco peptide, red readout | AID 880 | Gai1:RGS12 GoLoco peptide FP, rhodamine, 10 min | Potency, µM (doses to about 61.6 µM), for the others: at the top dose activity, negative = inhibition, hits mostly inhibitors | P63096 | 230,000 compounds, 0.44% hits; active means well fitted inhibition curve with a large enough effect, not every such curve was filed as active; inactive means no such curve, though single readings can be large or run the other way; further: potency means the concentration at half of the fitted maximal effect; on the % scale 0 is the no-effect control and ±100 the full control effect; nearly all actives have a fitted effect of over 30% in size
# Target sequence (P63096 whole entry, looked up): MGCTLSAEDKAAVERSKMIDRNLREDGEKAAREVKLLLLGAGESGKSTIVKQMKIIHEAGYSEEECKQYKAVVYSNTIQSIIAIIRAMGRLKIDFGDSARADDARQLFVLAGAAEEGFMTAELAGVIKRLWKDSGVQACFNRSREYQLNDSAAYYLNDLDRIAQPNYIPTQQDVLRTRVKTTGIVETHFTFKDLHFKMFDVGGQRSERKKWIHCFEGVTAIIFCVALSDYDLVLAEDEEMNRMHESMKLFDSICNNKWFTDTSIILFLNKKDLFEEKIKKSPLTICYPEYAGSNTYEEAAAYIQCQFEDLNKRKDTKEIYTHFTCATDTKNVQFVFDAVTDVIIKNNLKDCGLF
# HTT ATP protect: Huntington cell model cytoprotection by ATP luminescence; 230,000 compounds, 0.14% hits; Potency, µM (top dose mostly 56.4 µM), inactives show cytoprotection (ATP increase), most hits filed as activators; PC12 HTT-Q103 induced, cytoprotection, ATP luminescence, 40 h; further: potency means the concentration at half of the fitted maximal effect; % of control where 0% means no effect; nearly all actives have a fitted effect of over 45% in size
#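 ATP quantification (ATPlite) reports survival of PC12 cells in which tebufenozide, 100 nM final, switches on Htt exon 1 with 103 glutamines linked to GFP; compounds are titrated.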
# PNC inhibitor: perinucleolar compartment assembly inhibition; PC3M PTB-GFP, PNC prevalence imaging, 16 h; active compounds read low; activity change (PNC), negative = inhibition, % at 10 µM; 140,000 compounds, 3.1% hits; AID 2417;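 active means readout at or below -70, meaning at least 70% loss of cells showing the perinucleolar compartment, a nuclear body marking cancer cells; inconclusive means readout between -30 and a set limit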;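 further: plate controls were DMSO wells for no effect and camptothecin positive control wells for full effect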
#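 PC3M cells stably expressing PTB-GFP, 750–1000 cells/well, treated 16 h at 37 °C with compound (23 nl of library stock), in duplicate. After paraformaldehyde fixation and Hoechst stain, imaged at 20x; PNC prevalence scored by image analysis.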
# HttQ103 aggreg: mutant huntingtin aggregation inhibition; PC12 HttQ103-GFP aggregates, Acumen cytometry, 40 h; Potency, µM (series often up to 46.1 µM), without a hit: at the top dose activity change, negative = inhibition, most hits filed as inhibitors; 220,000 compounds, 1.1% hits; AID 1688; further: potency means the concentration at half of the fitted maximal effect; on the % scale 0 is the no-effect control and ±100 the full control effect; nearly all actives have a fitted effect of over 60% in size
#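 Ecdysone-promoter PC12 model expressing HTT exon 1 Q103 fused to GFP, induced by tebufenozide at 100 nM final. Compounds titrated; aggregates sized 1–25 µm scored on a 488 nm laser cytometer.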
# HPGD inh: HPGD (human) dehydrogenase inhibition; P15428; purified HPGD, NADH fluorescence kinetic, PGE2 substrate; Potency, µM, inactives show at the top dose activity change, negative = inhibition, hits mostly inhibitors; 150,000 compounds, 4.3% hits; active means well fitted inhibition curve with a large enough effect, not every such curve was filed as active; inconclusive means small, poorly fitted or top-dose-only effect, or another doubt; inactive means no such curve, though single readings can be large or run the other way; further: potency means the concentration at half of the fitted maximal effect; on the % scale 0 is the no-effect control and ±100 the full control effect
# Target sequence (P15428 whole entry, looked up): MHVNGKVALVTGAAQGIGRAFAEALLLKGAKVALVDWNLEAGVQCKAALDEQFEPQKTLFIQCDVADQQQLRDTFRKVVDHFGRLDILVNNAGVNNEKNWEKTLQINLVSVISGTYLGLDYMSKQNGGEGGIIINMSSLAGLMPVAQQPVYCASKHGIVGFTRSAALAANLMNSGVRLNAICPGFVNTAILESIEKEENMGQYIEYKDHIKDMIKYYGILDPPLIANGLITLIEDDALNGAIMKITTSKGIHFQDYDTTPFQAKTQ
#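 NADH formation kinetics: reaction with 30 uM PGE2 and 1 mM NAD+ (final), 20 nM enzyme, Tris-HCl pH 8 with Tween 20, after 15 min compound preincubation at room temperature. Fluorescence change, last versus first of five reads.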
# Active calls of the source: *; ? = inconclusive; / = no result given; [ ] = dose if it differs, or a comment. Unless noted, the call rests on the fitted dose curve; in most records, active means well fitted curve in the direction sought with a large enough effect; inconclusive means small, poorly fitted or top-dose-only effect, or another doubt; inactive means no such curve, though single readings can be large; an effect the other way counts as inactive or inconclusive.
SMILES,ALDH1A1 block,GoLoco inh red,HTT ATP protect,PNC inhibitor,HttQ103 aggreg,HPGD inh
O=C(c1ccco1)n1nc(-c2ccco2)nc1SCc1ccccc1,-5%,6%,-54%,47,-12%,?
O=C(Cn1cc2c(n1)CCCCC2)N1CCCCC1,-7%,4%,-5%[10 µM],-119*,8%,-10%
COc1ccc(/C=C/C(=O)NCc2cccnc2)cc1,0%,2%,6%[10 µM],-7,6%,-19%
CN(C)c1ccc(/C=N/NC(=O)c2nonc2N)cc1[N+](=O)[O-],2µM*,3%,11%[10 µM],/,-11%[9.22 µM],/
CCCC(c1nnnn1Cc1ccc(F)cc1)N1CCN(C)CC1 (stereo not drawn),-8%,20%,-2%[10 µM],/,16%[9.22 µM],/
CCC1CCCCN1C(=O)c1cc(-c2ccc(Cl)c(Cl)c2)on1 (stereo not drawn),-1%,-3%,-1%[10 µM],-20,-11%,4.5µM*
Cc1csc(NC(=O)Cc2ccccc2[N+](=O)[O-])n1,-4%,10%,16%[10 µM],28,4%,-5%
CSC1=N/C(=C\c2ccc(C)s2)C(=O)S1,-14%,15%,5%[10 µM],-4,3%,-5%
COc1ccccc1-n1cnnc1SCC(=O)N1CC(=O)Nc2ccccc21,4.5µM*,8%,-6%,?,17%,-5%
Cc1ccccc1-c1ccc2ncnc(NCc3cccnc3)c2c1,?,-5%,-234%,/,/,/
O=C(O)C[C@@H](C(=O)O)c1ccccc1[N+](=O)[O-],-6%[13.5 µM],7%[14.2 µM],-16%[10 µM],/,/,1%
O=C(N/N=C/c1ccc(Cl)cc1Cl)C1CCN(c2ncc(C(F)(F)F)cc2Cl)CC1,3.5µM*,-1%,4%,97,-1%,-22%
CCCCOc1ncnc2c1[nH]c1ccc(OCC)cc12,-10%,7%,-23%,9,1%,-20%
CN(C)c1ccc(NC(=O)c2cn(-c3ccccc3)nc2-c2cccs2)cc1,8.9µM*,-6%,5%,?,0%[9.22 µM],-13%
OC1(Cc2ccccc2)CCNCC1,8%,-2%,16%[10 µM],/,5%[9.22 µM],/
O=C1c2cccc(OCC(=O)N3CCCc4ccccc43)c2CCN1Cc1ccc(Br)cc1,7.9µM*,9%,-14%[10 µM],-12,-13%[9.22 µM],-6%
C=CCc1cccc(C2Nc3ccccc3C(=O)N2O)c1O (stereo not drawn),2%,9%,-59%[10 µM],2,?,7.1µM*
O=C1N=C(N2CCOCC2)S/C1=C\c1cccs1,?,24%,4%[10 µM],/,-4%[9.22 µM],/
COc1ccc(/C=N/Nc2ccccc2)cc1Cn1nc(C)c([N+](=O)[O-])c1C,-10%,83%,-7%,-98*,-19%,0%
Cc1cccc(C(=O)NC(=S)Nc2ccc(Cc3ccncc3)cc2)c1,20µM*,-5%,-47%,49,-9%,?
Cc1ccccc1N=Nc1ccc(O)c2ncccc12,12%,10%,-50%[10 µM],35,2.5µM*,-5%
CC1(C)[C@@H]2CC[C@]1(C)[C@@H](OC(=O)CSC#N)C2,1.8µM*,4%[14.2 µM],13%[10 µM],/,11%,-11%
CN(Cc1ccccc1)C(=O)c1ccccc1Br,0%,-8%,/,75,3%,?
Cn1c(SCC(=O)N/N=C/C=C\c2ccco2)nc2ccccc21,6µM*,84%,-1%,?,9%,20µM*
NC(=O)C1CCN(c2nnnn2-c2ccccc2)CC1,?,12%,1%,-18,3%,-7%
SMILES,ALDH1A1 block,GoLoco inh red,HTT ATP protect,PNC inhibitor,HttQ103 aggreg,HPGD inh
O=C(c1cc(-c2ccc(Cl)c(Cl)c2)on1)N1CCN(c2ccccc2)CC1,4%,4%,-14%,-23,11%,-4%
COC(=O)[C@@H]1C[C@H]1[C@@H](NC(=O)c1ccc(Br)cc1)c1ccccc1,-3%,-1%,-35%,/,/,-2%
O=C(Cc1cccs1)N1CCC(c2nc3c(nnn3Cc3ccccc3Cl)c(=O)[nH]2)CC1,?,5%,13%,46,5%,16µM*
Cc1cc(C)nc(/N=C(\N)C2=C(O)CC(C)(C)CC2=O)n1,3.2µM*,0%,-9%,-14,2%,-5%
O=C(NCCc1c[nH]c2ccccc12)C1CCN(S(=O)(=O)c2ccccc2F)CC1,?,11%,-25%,/,-6%,/
Cc1ccc(NC(=O)c2cc3c(s2)CCC3)cc1S(=O)(=O)N1CCOCC1,1.1µM*,3%,-20%,37,?,-9%
Cc1ccc(C(=O)NC(C#N)=C(Cl)Cl)cc1,?,2%,/,/,/,/
O=C(NNC(=O)c1ccccc1C(=O)O)c1ccc(O)cc1,-2%,8%,-68%,/,2%[9.22 µM],/
CCCCc1ccc(NC(=O)CN2NS(=O)(=O)c3ccccc3C2=O)cc1,4µM*,8%,-13%,19,22%,-7%
CC(C)c1ccc(NC(=O)C(c2ccccc2)N2CCN(C(=O)c3ccco3)CC2)cc1 (stereo not drawn),13µM*,5%,-54%,-23,?,-17%
COCCn1c(=O)c(-c2ccc(OC)cc2)nc2cnc(Oc3ccccc3)nc21,?,6%,8%,/,/,?
Cc1ccc(C)c2[nH]c(=O)c(CN(Cc3nnnn3C3CCCCC3)CC3CCCO3)cc12 (stereo not drawn),1.8µM*,-19%,-8%[10 µM],-14,7%,-16%
O=C(CC(Nc1ccccc1)C(=O)O)c1ccccc1 (stereo not drawn),1.8µM*,7%,-100%[10 µM],7,15%,-12%
CC(C)C1C(C#N)=C(N)Oc2n[nH]c(C(C)(C)C)c21 (stereo not drawn),3%,4%,0%,?,12%,-6%
O=C(O)CCCN1C(=O)/C(=C/c2ccc(-c3nc4ccccc4s3)o2)SC1=S,?,58%,26%[10 µM],41,18%,18µM*
CN=C(c1ccco1)n1c(=S)nc(-c2ccco2)n(C)c1=S,10µM*,14%,-18%,-16,9%[9.22 µM],?
COC[C@H]1OC=C[C@@H](OC)[C@@H]1OC,-1%,-4%,/,/,/,-3%
O=C(O)C/C(=C\c1ccco1)C(=O)O,8%[13.5 µM],1%[14.2 µM],2%[10 µM],/,/,-10%
